# Compounds with a hit are over-represented: about 4.1% of the library has one in this group of screens.
# ssDAF12 agonist – S. stercoralis DAF-12 nuclear receptor activators, primary screen, cell-based, luminescence, HEK293, GRIP1 co-expression, lit1-tk-luc | hit rate 1% among 370,000 | HEK293 ssDAF-12/GRIP1 lit1-tk-luc reporter; % of 3 µM dafachronic acid response | activation, % at 6.8 µM;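 active means activation above the mean over all tested compounds plus 3 SD, cut at about 0.9% in these data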;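 further: 0% = DMSO-only wells and 100% = 3 µM delta7-dafachronic acid wells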
# DAX1 inh-1 – DAX1 (NR0B1) inhibitors on StAR promoter, primary screen, cell-based, luminescence, SF-1 (NR5A1), full-length DAX-1; HEK293T StAR-luciferase reporter, SF-1/DAX-1 repression relief; inhibition, % at 6.8 µM; hit rate 1.1% among 370,000;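 active means inhibition above the mean over all tested compounds plus 3 SD, cut at about 3.6% in these data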;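 further: 0% = DAX-1 cells with DMSO and 100% = cells lacking DAX-1 with DMSO; higher inhibition means more luminescence from relief of DAX-1 repression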
# hcDAF-12 act – H. contortus DAF-12 nuclear receptor activators, primary screen, cell-based, luminescence, HEK293, lit1-tk-luc reporter | hit rate 1.4% among 370,000 | HEK293 hcDAF-12 lit1-tk-luc reporter; 0% DMSO, 100% Δ7-dafachronic acid | activation, % at 6.8 µM;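 active means activation above the mean of all tested compounds plus 3 SD, cut at about 5.5% in these data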;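 further: 100% = response to 3 µM Δ7-dafachronic acid high control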
# DAX1 inh-2 – DAX1 (NR0B1) inhibitors, primary screen, cell-based, HEK293, Gal4-DAX1, luciferase luminescence | Nuclear receptor subfamily 0 group B member 1 (Homo sapiens), P51843 | HEK293 Gal4-DAX1 luciferase reporter | inhibition, % at 6.75 µM | hit rate 0.99% among 340,000 | AID 504766, 2011;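 active means inhibition above the mean over all tested compounds plus 3 SD, cut at about 4.2% in these data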;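 further: 0% = DAX1-transfected cells with DMSO and 100% = empty-vector control cells with DMSO; inhibition shows as a rise in luminescence from relieved DAX1 repression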
# hgDAF12 agonist – H. glycines DAF-12 receptor agonists, primary screen, cell-based, luminescence, HEK293, GAL4 fusion, UAS-luciferase. AID 687014, 2013. activation, % at 6.8 µM. HEK293 GAL4-hgDAF12 UAS-luciferase reporter, agonist luminescence; normalized to butyrate control. Nuclear hormone receptor DAF-12 (Heterodera glycines), GAL4 fusion. hit rate 1.8% among 370,000;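 active means activation above a cutoff set at the mean of all screened compounds plus 3 SD, cut at about 10% in these data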;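 further: 0% = DMSO wells and 100% = sodium butyrate wells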
# hgDAF12 ag – H. glycines DAF-12 receptor agonists, confirmation, cell-based, luminescence, HEK293, GAL4-LBD fusion; HEK293 GAL4-hgDAF12 luciferase reporter, agonist mode; percent of butyrate response; hit rate 80% among 3,300; AID 743050, 2013; shares compounds with hgDAF12 agonist; activation, % at 6.8 µM;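 active means mean activation over triplicate wells above the hit cutoff derived from the earlier primary screen, cut at about 11% in these data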;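 further: 0% = DMSO low control and 100% = 2 mM sodium butyrate high control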
# LXRb DAF12 ctr – LXR agonists, Gal4 luciferase reporter, confirmation, counter-screen for hgDAF-12 agonist project, cell-based, luminescence, HEK293, H. glycines campaign; 24 h; shares compounds with hgDAF12 agonist; activation, % at 6.8 µM; 3,300 tested, under 10 active;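 active means mean activation of the triplicate above a set limit carried over from the primary screen, none filed active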
# Target sequence (P55055 whole entry, looked up, the tested form may be a part): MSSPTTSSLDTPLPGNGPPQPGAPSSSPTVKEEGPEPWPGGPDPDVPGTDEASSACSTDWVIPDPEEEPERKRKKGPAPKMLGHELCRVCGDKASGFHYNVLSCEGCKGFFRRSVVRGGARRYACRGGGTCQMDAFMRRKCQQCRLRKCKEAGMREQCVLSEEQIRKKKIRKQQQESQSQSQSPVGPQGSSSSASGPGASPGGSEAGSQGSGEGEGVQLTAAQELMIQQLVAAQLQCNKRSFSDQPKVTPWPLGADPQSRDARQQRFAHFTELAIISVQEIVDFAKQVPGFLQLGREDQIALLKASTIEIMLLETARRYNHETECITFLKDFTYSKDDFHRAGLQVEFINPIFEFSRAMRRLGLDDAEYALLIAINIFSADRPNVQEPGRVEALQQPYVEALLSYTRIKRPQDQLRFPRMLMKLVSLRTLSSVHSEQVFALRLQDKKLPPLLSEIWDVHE
# Numbers without * were called inactive; x = no result given; ! = not confirmed by another sample.
SMILES,ssDAF12 agonist,DAX1 inh-1,hcDAF-12 act,DAX1 inh-2,hgDAF12 agonist,hgDAF12 ag,LXRb DAF12 ctr
COc1cccc(OC)c1C(=O)Nc1cccc(-n2cnnn2)c1,-1.3,-0.5,1.3,0.5,1.4,x,x
Cc1c(Cl)c([N+](=O)[O-])nn1CCCC(=O)NCCc1ccccc1,-0.6,1.6,0.5,3.5,3.3,x,x
COC(=O)Nc1ccc2c(c1)N(C(=O)CCN1CCN3CCCC3C1)c1ccccc1CC2 (centres undefined),-0.5,0.3,-0.5,-0.1,18.1*!,-1.5,0.0
O=S1(=O)c2c(cccc2N2CCSCC2)Oc2ccccc2CN1Cc1cn(Cc2ccccc2C(F)(F)F)nn1,-2.0,0.4,-1.9,x,-0.1,x,x
O=C(CCC(=O)Nc1nnc(C2CCCCC2)s1)NCc1ccccc1,-1.2,0.5,1.1,1.4,-0.6,x,x
Cc1cc(C(=O)OCC(=O)NC2CCC(C)CC2)c(C)o1 (centres undefined),-1.2,0.6,-0.6,0.6,-2.2,x,x
S=C1NC2(CCCCCC2)NN1c1ccccc1,-0.3,1.0,-0.4,x,-0.6,x,x
Cn1c(-c2ccccc2)cc(=O)cc1-c1ccccc1,-1.1,0.8,1.4,0.4,0.6,x,x
O=C(O)c1cc(-c2ccc(N3CCOCC3)cc2)nn1-c1ccccc1Cl,-0.5,-0.1,1.1,0.8,-1.5,x,x
O=C(CN(C(=O)CNS(=O)(=O)c1ccccc1)c1ccc2c(c1)OCCO2)NCc1ccco1,-1.0,-0.1,-1.0,2.0,15.4*,1.0,0.0
COc1ccc(C2CC(c3ccc4ccccc4c3)=NN2C(=O)CNC2CCCCC2)cc1 (centres undefined),-2.1,0.5,-0.5,2.6,4.0,x,x
COc1cc(/C=C/C(=O)OCC(=O)Nc2cccc(F)c2)ccc1O,-0.7,0.8,0.3,0.2,-1.7,x,x
O=C(c1ccc(-c2cccc(Cl)c2Cl)o1)N1CCOCC1,0.0,4.0*,3.7,2.0,17.1*,15.5*,0.6
Cn1cc(Br)c(C(=O)NNC(=O)c2ccc(Br)cc2)n1,-0.8,1.8,-0.2,0.8,13.9*,3.8,0.3
O=C(CCc1ccccc1)N[C@H]1[C@@H](OC(=O)c2cccnc2)CCC[C@@]12C(=O)N(Cc1ccccc1)c1ccccc12,-2.0,-2.0,-4.7,x,-7.8,x,x
CCN(CC)CCOC(=O)c1ccc(NC(=O)c2cn(-c3ccccc3)nc2-c2cccs2)cc1,-0.3,3.0,3.7,2.4,14.9*,7.5,0.1
CN1C(=O)C[C@@](C#N)(C(=O)NCC(F)(F)F)[C@H]1c1ccccc1,-1.2,0.0,2.8,x,3.4,x,x
Cc1ccsc1C(=O)NNC(=O)C1CC=CCC1C(=O)O (centres undefined),1.4*,4.2*,5.4,1.7,17.2*,4.9,0.1
CN(C)c1ccc(C(C#N)c2ccccc2)nn1 (centres undefined),2.1*,2.1,6.1*,0.4,21.1*,1.3,0.0
CCCN1C(=O)c2[nH]nc(-c3ccccc3)c2C1c1ccc(F)cc1 (centres undefined),-0.8,-0.1,-1.7,x,-1.4,x,x
c1ccc(-n2cnc3cc(NCc4ccco4)ccc32)cc1,-0.8,4.5*,2.3,0.5,16.6*,9.3,0.4
COC(=O)[C@]12C[C@H](CC(=O)NCc3ccc(C)o3)C(=O)N(Cc3ccc(Cl)cc3Cl)C1=C[C@H](C(C)(C)C)O[C@@H]2C,-1.0,-0.6,-2.0,x,0.7,x,x
COc1ccc(/C=N/NC(=O)c2ccc[nH]2)cc1,0.4,3.0,4.6,3.8,13.4*,14.9*,0.5
CC(=O)c1cccc(-c2ccnc3c2CC(C(=O)Nc2ccc(C(C)C)cc2)O3)c1 (centres undefined),-1.9,0.9,-4.0,x,-6.1,x,x
COC(=O)C1CN(C2CCCC2)CCS(=O)(=O)N1Cc1ccc(OC)cc1 (centres undefined),-1.2,-0.3,5.3,x,-5.2,x,x
SMILES,ssDAF12 agonist,DAX1 inh-1,hcDAF-12 act,DAX1 inh-2,hgDAF12 agonist,hgDAF12 ag,LXRb DAF12 ctr
Cc1ccc(S(=O)(=O)/N=C(/NNC(=O)c2cccc(Cl)c2)c2ccccc2)cc1,0.9,2.5,4.9,1.1,13.9*,21.2*,0.9
O=C(COC(=O)COc1ccccc1[N+](=O)[O-])Nc1cccc(Br)c1,-1.0,0.0,1.3,-1.1,-1.4,x,x
COC(=O)c1cc(-c2ccc(OC)c(OC)c2)c(=O)n2c1CCC2,-0.9,-0.2,-1.0,x,-4.0,x,x
CCN(CC)c1ccc2cc(C(=O)Nc3ccccn3)c(=O)oc2c1,0.5,2.6,4.9,2.2,14.3*,17.5*,1.1
Cc1nnsc1-c1c(C(=O)N2CCOCC2)c(C)nn1-c1ccccc1,-1.1,0.2,0.1,-0.3,0.6,x,x
Cc1ccc2c(c1)CCCN2C(=O)c1cc2ccccc2oc1=O,-1.9,-1.1,-1.4,-0.5,-3.2,x,x
Brc1c(CSc2nc3ccccc3s2)nc2ncccn12,-0.4,3.1,0.5,0.6,16.3*,11.7*,0.6
CCS(=O)(=O)n1nc(-c2ccccc2)cc1N,-0.7,0.7,-1.6,0.6,-1.2,x,x
COc1ccc(CNc2ccccc2)cc1Br,-0.4,-1.0,-1.6,0.6,3.0,x,x
O=C1C(Cl)=C(Nc2ccccc2O)C(=O)N1c1ccccc1,0.2,-0.2,4.7,2.1,7.8,x,x
O=C(O)c1c(-c2ccccc2)oc2ccc(O)cc12,-0.8,-0.1,-0.4,0.7,1.6,x,x
Cc1ccc(Nc2nnc(SCC(=O)Nc3cccnc3Cl)s2)cc1C,-0.6,-0.3,1.9,-1.1,13.8*,4.9,0.2
CCC(=O)c1ccc(OCc2ccccc2)c(OC)c1,-0.1,3.6,3.1,4.7*,14.4*,10.2,0.6
CN1CCC(=NNC(=O)C(=O)Nc2ccccc2F)CC1,-1.7,0.4,-1.2,2.9,24.2*,2.4,0.1
CCc1nc2nc(C)c(NS(=O)(=O)c3ccc(CC(C)C)cc3)c(=O)n2[nH]1,-0.8,0.5,-2.0,-0.5,3.0,x,x
Cc1cc(C(=O)NC2=NCCS2)cs1,-0.1,2.6,5.1,0.4,16.8*,15.3*,0.6
COc1ccc(NC(=S)NC(=NS(=O)(=O)c2ccc(Cl)cc2)c2ccccc2)cc1,0.6,3.1,2.4,2.0,13.3*,9.5,0.4

# Assay outcomes from PubChem BioAssay.
